The target in experiment [1] is Estrogen receptor (Homo sapiens) (UniProt P03372). The experiment is described as follows: CCTE_Deisenroth_AIME_384WELL_LUC_Active: CCTE's 384-well Estrogen Receptor Transactivation Assay with AIME metabolic competence (ERTA luciferase; metabolism positive), Deisenroth Lab (AID 2284030; active = hit-call score of the fitted dose curve at least 0.9, where 1 is the maximum). Summed up:
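Chemicals (10-point, 0.002-200 uM) were first incubated 2 hours with alginate-immobilized induced male Sprague Dawley rat liver S9. The conditioned medium was then applied to VM7Luc4E2 cells for 24 hours, with ER luciferase induction read by luminescence relative to 17beta-estradiol.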

Experiment [2] has the same target. The experiment is described as follows: CCTE_Deisenroth_AIME_384WELL_LUC_Inactive: CCTE's 384-well Estrogen Receptor Transactivation Assay without AIME metabolic competence (ERTA luciferase; metabolism negative), Deisenroth Lab (AID 2284038; active = hit-call score of the fitted dose curve at least 0.9, where 1 is the maximum;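 also: VM7Luc4E2 breast cells given medium preincubated 2 h with S9-free microspheres; hits raise estrogen receptor luciferase signal so potencies reflect agonists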). Summed up: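 Chemicals (10-point series, 0.002 - 200 uM) were incubated 2 hours with alginate-water microsphere lids lacking S9, then the conditioned medium was transferred to VM7Luc4E2 breast cells for 24 hour. Luciferase induction was read by bioluminescence, fitted upward relative to 17beta-estradiol.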

For experiment [3] the target is unchanged. Briefly: CCTE_Deisenroth_AIME_384WELL_LUC_Shift: CCTE's 384-well Estrogen Receptor Transactivation Assay with AIME metabolic competence data shift (ERTA luciferase; difference in metabolism positive and negative), Deisenroth Lab (AID 2284041).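 Also: shift is response with S9 minus without S9 so positive means metabolism raised ER signal.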 The method, boiled down:
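Test chemicals (0.002–200 uM, 10-point) were pre-incubated 2 h with alginate microspheres containing phenobarbital/beta-naphthoflavone-induced male Sprague Dawley rat liver S9 or water, then medium was transferred to VM7Luc4E2 cells for 24 h luciferase readout; shift = S9-positive minus S9-negative normalized response.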

Experiment [4] in a line: CCTE_Deisenroth_AIME_384WELL_CTox_Active: Cytotoxicity Assessment (CTOX) in CCTE's 384-well Estrogen Receptor Transactivation Assay with AIME metabolic competence (metabolism positive), Deisenroth Lab (AID 2284037; active = hit-call score of the fitted dose curve at least 0.9, where 1 is the maximum;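 also: chemicals first conditioned 2 h by alginate-bound induced rat liver S9 before cells; activity means signal loss indicating cell death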). The method, boiled down:
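Cytotoxicity in VM7Luc4E2 breast cells, 24 hour, measured as protease-substrate fluorescence loss, after 2-hour metabolic conditioning with induced rat hepatic S9 in alginate microspheres. Concentrations 0.002 - 200 uM, 10 points, bidirectional fitting.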

The nature of experiment [5]: CCTE_Deisenroth_AIME_384WELL_CTox_Inactive: Cytotoxicity Assessment (CTOX) in CCTE's 384-well Estrogen Receptor Transactivation Assay without AIME metabolic competence (metabolism negative), Deisenroth Lab (AID 2284039; active = hit-call score of the fitted dose curve at least 0.9, where 1 is the maximum;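 also: cell viability via live-cell protease substrate cleaved to fluorescent probe; cells exposed 24 h to medium preincubated 2 h with alginate-water beads without S9; loss of fluorescence signal means loss of viability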). The method, boiled down:
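VM7Luc4E2 cells, metabolism-negative arm: test chemicals (0.002–200 uM, 10 points) pre-incubated 2 h with alginate-water microspheres, then medium transferred to cells for 24 h. Viability read as protease-substrate cleavage to fluorescent probe; loss-of-signal, bidirectional fitting.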

A short description of experiment [6]: CCTE_Shafer_MEA_dev_firing_rate_mean: CCTE's Neural Network Formation Assay for Mean Firing Rate, Shafer Lab (AID 2284031).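 As to AC50: curve fitted for loss of firing so AC50 reflects decreased mean firing rate.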 Summed up:
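Developing rat cortical networks on MEA plates undergo 12-day compound exposure. Firing frequency, averaged across active electrodes, is integrated as area under the curve over four recording days, referenced to DMSO.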

Experiment [7] in a line: CCTE_Shafer_MEA_dev_per_burst_spike_percent: CCTE's Neural Network Formation Assay for Percent of Spikes in a Burst, Shafer Lab (AID 2284032).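 As to AC50: fitted as a decrease in burst spike percentage below DMSO baseline.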 The method, boiled down: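 Rat primary cortical neurons on 16-electrode MEA wells, dosed from plating day 0 for 12 days with renewal on DIV 5 and 9; spikes-in-bursts percentage averaged over bursting electrodes, collapsed as AUC across days 5, 7, 9, 12; loss direction versus DMSO.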

Experiment [8] in a line: CCTE_Shafer_MEA_dev_active_electrodes_number: CCTE's Neural Network Formation Assay for Number of Active Electrodes, Shafer Lab (AID 2284040; active = hit-call score of the fitted dose curve at least 0.9, where 1 is the maximum;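 as to AC50: potency for loss of active electrodes versus DMSO so lower counts are hits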). The method, boiled down: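 Rat cortical primary cultures, 1.5 x 10^5 cells/well, PEI-coated MEA, laminin drop. Continuous exposure DIV 0–12; full media/compound change DIV 5, 9. Readout: electrodes with mean firing ≥5 spikes/min; AUC across days; loss vs DMSO.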

The nature of experiment [9]: CCTE_Shafer_MEA_dev_burst_rate: CCTE's Neural Network Formation Assay for Burst Rate, Shafer Lab (AID 2284042).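 As to AC50: potency for loss of burst rate below DMSO control.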 Summed up: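 Primary rat cortical neurons on PEI-coated 48-well MEA plates (laminin added with cells at plating) (16 electrodes/well), exposed from plating to day 12, dosing renewed at DIV 5 and 9. Burst rate averaged over active electrodes, recorded DIV 5, 7, 9, 12, summarized as AUC; loss versus DMSO.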

Experiment [10] can be described thus: CCTE_Shafer_MEA_dev_bursting_electrodes_number: CCTE's Neural Network Formation Assay for Number of Bursting Electrodes, Shafer Lab (AID 2284043; active = hit-call score of the fitted dose curve at least 0.9, where 1 is the maximum;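 as to AC50: potency is for loss of bursting electrodes relative to DMSO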). The method, boiled down:
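Read-out is the per-well number of electrodes bursting at least once every 2 minutes, recorded on days 5, 7, 9 and 12 and collapsed by trapezoidal area under the curve. Cultures were primary rat cortical neurons on MEA plates, treated continuously from plating.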

Experiment [11] can be described thus: CCTE_Shafer_MEA_dev_per_burst_interspike_interval: CCTE's Neural Network Formation Assay for Burst Interspike Interval, Shafer Lab (AID 2284044).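 Also: mean spike spacing inside bursts as AUC over recordings on days 5 7 9 12.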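 As to AC50: potency for a decrease of within-burst interspike interval below DMSO level.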 The method, boiled down: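 Primary rat cortical neurons on 48-well MEA plates, exposed from day 0 through day 12, treatment renewed at DIV 5 and 9. Within-burst interspike interval recorded days 5, 7, 9, 12, well-averaged, summarised as AUC; negative fit versus DMSO.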

The nature of experiment [12]: CCTE_Shafer_MEA_dev_interburst_interval_mean: CCTE's Neural Network Formation Assay for Mean Interburst Interval, Shafer Lab (AID 2284046).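 Also: well-mean interburst interval of bursting electrodes as AUC over four recording days; curve fitted for decrease in interburst interval relative to DMSO.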 Summed up:
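Recordings on days 5, 7, 9 and 12 give well-mean interburst interval across actively bursting electrodes, summarized as area under the curve. Cultures: rat cortical neurons, continuous exposure from day 0, compound renewed at feeds; decrease analyzed versus DMSO.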

A short description of experiment [13]: CCTE_Shafer_MEA_dev_inter_network_spike_interval_mean: CCTE's Neural Network Formation Assay for Mean Inter-network Spike Interval, Shafer Lab (AID 2284047).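 As to AC50: potency for a decrease in mean inter-network spike interval below DMSO.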 The method, boiled down:
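Primary rat cortical neurons on 16-electrode MEA wells, exposed from plating day 0 through DIV 12, compound renewed at DIV 5 and 9 media changes. Mean interval between network-spike peaks recorded DIV 5, 7, 9, 12; collapsed as trapezoidal AUC, fitted downward versus DMSO.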

Experiment [14] in a line: CCTE_Shafer_MEA_dev_network_spike_number: CCTE's Neural Network Formation Assay for Number of Network Spikes, Shafer Lab (AID 2284048).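 Also: synchronized bursts across electrodes counted on days 5 7 9 12 and integrated as AUC.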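 As to AC50: fit as a loss of signal meaning fewer network spikes than DMSO.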 The method, boiled down:
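Developing networks of primary rat cortical neurons are treated over 12 days starting at plating, with media and compound fully replaced on DIV 5 and 9. Network spike counts from four recording days are integrated as trapezoidal AUC.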

Several values for one entry are separate records, joined by “and”; a condition that tells them apart may be missing. Identical values can stand only once. Results filed as inconclusive are left out. More than one record can exist for a structure, and the calls need not agree. Activity calls are given as the source filed them. The calls were made as follows, unless noted: active = hit-call score of the fitted dose curve at least 0.9, where 1 is the maximum; inactive = score below 0.9.

Estrogen receptor (Homo sapiens), sequence (P03372 whole entry, looked up): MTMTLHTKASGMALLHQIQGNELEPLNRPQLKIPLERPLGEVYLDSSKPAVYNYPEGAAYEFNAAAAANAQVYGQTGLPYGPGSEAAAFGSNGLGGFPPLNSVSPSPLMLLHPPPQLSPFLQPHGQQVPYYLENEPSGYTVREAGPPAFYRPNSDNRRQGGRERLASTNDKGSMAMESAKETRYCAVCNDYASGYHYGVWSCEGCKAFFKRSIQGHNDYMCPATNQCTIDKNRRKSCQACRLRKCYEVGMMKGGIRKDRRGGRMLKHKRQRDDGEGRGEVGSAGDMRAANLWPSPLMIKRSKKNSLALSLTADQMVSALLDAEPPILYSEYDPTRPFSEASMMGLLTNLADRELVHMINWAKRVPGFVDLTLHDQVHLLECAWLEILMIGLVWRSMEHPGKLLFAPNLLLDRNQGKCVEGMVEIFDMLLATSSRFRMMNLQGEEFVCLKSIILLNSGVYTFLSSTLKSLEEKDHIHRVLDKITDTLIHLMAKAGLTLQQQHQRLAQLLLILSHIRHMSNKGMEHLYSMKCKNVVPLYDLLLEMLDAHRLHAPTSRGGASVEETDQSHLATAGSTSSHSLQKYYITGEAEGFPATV

In the case of `CC(C)c1nnc2ccc(-c3ocnc3-c3cc(F)ccc3F)cn12`, the outcome in experiment [1], in experiment [2] and in experiment [3] was inactive.
With `CCOC(N)=O`, the molecule was classed as inactive in experiment [1], in [4], in [2], in [5] and in [3].
Take `Cn1cc[nH]c1=S`: the molecule was classed as inactive in [6], in experiment [7], in experiment [8], in [9], in [10] and in [11]. The outcome in experiment [12], in experiment [13] and in [14] was inactive.
Take `CCCCCOC(C)=O`: the molecule was classed as inactive in [1], in experiment [4], in experiment [2], in experiment [5] and in [3].
With `NC(=O)NN=Cc1ccc([N+](=O)[O-])o1`, the AC50 was 116 µM (active) in experiment [4] and 108 µM (active) in experiment [5]. Also, the result in experiment [3] was inactive.
On to `CC(C)CC(C)O` (configuration not stated), for which the result in experiment [1], in experiment [4], in experiment [2], in experiment [5] and in experiment [3] was inactive.
For `O=C1CN(N=Cc2ccc([N+](=O)[O-])o2)C(=O)N1`, the molecule was classed as inactive in experiment [1], in experiment [4], in [2] and in experiment [3]. The AC50 in experiment [5] is 31.2 µM (active).
On to `NCC(F)(F)C(F)(F)C(F)(F)C(F)(F)F`, for which the outcome in experiment [6], in experiment [7], in experiment [8], in [9], in experiment [10] and in [11] was inactive. Further, the outcome in [12], in experiment [13] and in experiment [14] was inactive.
On to `OCCOCCOCCO`, for which the outcome in experiment [1], in [4], in experiment [2], in [5] and in experiment [3] was inactive.
`NNC(=O)c1ccncc1`: the result in [6], in experiment [7], in experiment [8], in experiment [9], in experiment [11] and in [12] was inactive. Moreover, the result in [13] and in experiment [14] was inactive. In [10], the half-maximal activity concentration (AC50) was 595 nM (active).
With `FC(F)(F)C(F)(F)C(F)(F)C(F)(F)C(F)(F)C(F)(F)I`, the call in experiment [6], in [7], in experiment [8], in [9], in experiment [10] and in experiment [11] was inactive. Besides, the result in experiment [12], in experiment [13] and in [14] was inactive.
For the molecule `c1ccc2ncccc2c1`, the molecule was called inactive in experiment [1], in experiment [2] and in experiment [3].
For `FC(F)(F)COC(OCC(F)(F)F)OCC(F)(F)F`, the call in [6], in experiment [7], in experiment [8], in [9], in experiment [10] and in [11] was inactive. The molecule was called inactive in [12], in experiment [13] and in experiment [14].
With `CCCC(CCC)C(=O)O`, the result in experiment [6], in experiment [7], in [8], in [9], in experiment [10] and in experiment [11] was inactive. Further, the result in experiment [12] and in [14] was inactive.
On to `OC(Cn1cncn1)(Cn1cncn1)c1ccc(F)cc1F`, for which the result in experiment [6], in experiment [7], in experiment [8], in [9], in experiment [11] and in [12] was inactive. For the same molecule, the outcome in experiment [14] was inactive. Also, the AC50 in experiment [13] was 3.83 µM (active).
Consider `C[C@]12C=CC(=O)C=C1CC[C@H]1[C@@H]3C[C@@H](O)[C@](O)(C(=O)CO)[C@@]3(C)C[C@H](O)[C@@]12F`, for which the outcome in [6], in [7], in [8], in [9], in [10] and in experiment [11] was inactive. Also, the molecule was classed as inactive in experiment [12], in experiment [13] and in experiment [14].
Turning to `OC(O)(C(F)C(O)(O)C(F)(F)F)C(F)(F)F`, the result in [6], in experiment [7], in experiment [8], in [9], in experiment [10] and in experiment [11] was inactive. In addition, the result in [12], in [13] and in [14] was inactive. The AC50 in [8] was 3.9 µM (active).
Regarding `NC(=O)N1c2ccccc2C=Cc2ccccc21`, the molecule was classed as inactive in [6], in experiment [7], in [8], in experiment [9], in experiment [10] and in experiment [11]. Besides, the molecule was classed as inactive in [12], in experiment [13] and in [14].
`CCn1nc(C)c2c1C(=O)NCC(c1ccc(O)cc1)=N2`: the call in [1], in [2] and in experiment [3] was inactive.
With `OCC(CO)(CO)CO`, the call in experiment [1], in experiment [2], in [5] and in experiment [3] was inactive.
As for `Nc1ccn([C@@H]2O[C@H](CO)[C@@H](O)[C@@H]2O)c(=O)n1`, the half-maximal activity concentration (AC50) in experiment [6] is 260 nM (active) and 3.02 µM (active); in experiment [7] it was 138 nM (active) and 298 nM (active); in [8] it was 185 nM (active) and 303 nM (active); in experiment [9] it was 120 nM (active) and 1.09 µM (active); in [10], 195 nM (active) and 215 nM (active); in [11], 0.254 µM (active). The AC50 in experiment [12] was 158 nM (active) and 437 nM (active); in experiment [13], 0.14 µM (active); in experiment [14], 144 nM (active) and 143 nM (active). Besides, the molecule was classed as inactive in experiment [11] and in experiment [13].
`CC(C)CCCCCCOC(=O)C1CCCCC1C(=O)OCCCCCCC(C)C` (configuration not stated): the molecule was classed as inactive in experiment [1], in experiment [4], in experiment [2] and in experiment [3].
With `O=C(Cl)C(F)(F)C(F)(F)C(F)(F)C(=O)Cl`, the result in experiment [6], in experiment [8], in experiment [9], in experiment [10], in [11] and in experiment [12] was inactive. Moreover, the call in experiment [13] and in experiment [14] was inactive. Moreover, the concentration at half-maximal activity (AC50) in experiment [7] is 15 µM (active).
Turning to `CC(=O)c1ccccc1`, the result in [1], in experiment [4], in [2], in [5] and in experiment [3] was inactive.
`OCCC(F)(F)C(F)(F)C(F)(F)C(F)(F)F`: the call in experiment [6], in experiment [7], in [8], in experiment [9], in experiment [11] and in experiment [12] was inactive. For the same molecule, the outcome in [13] and in [14] was inactive.

Source of the values: PubChem BioAssay (EPA / NIEHS).
